# Assay results reported in the supplement of paper PMC12282887.
# ± gives the standard deviation of the averaged measurements.
# System: E. coli BW25113 tolCp lux reporter
# Assay: promoter activity interaction Z-score (Lux/OD deviation from empty-vector control); higher = stronger promoter induction by the compound
# Settings: 0.13 µg/ml; genetic background: wild type
# Outline: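 E. coli BW25113 (wild type or marA, soxS or rob deletion) carrying low-copy luxCDABE promoter reporters grew in 40 µl LB Lennox in 384-well plates at 37°C. Each compound was tested at four 1:2 dilutions in biological duplicates. OD600 and luminescence were read every 30 min for 12 h. Areas were taken over 0–8 h (wild type) or 1–9 h (mutants), and wells below 10% of median growth area were removed. The score is the Z-transformed residual of growth-normalised luminescence fitted against the empty-vector control.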
row,SMILES,promoter activity interaction Z-score
1,N=C(NCCCCCCNC(=N)NC(=N)Nc1ccc(Cl)cc1)NC(=N)Nc1ccc(Cl)cc1 [Chlorhexidine],0.112 ± 0.076
2,CCN1CCN(C(=O)N[C@@H](C(=O)N[C@@H]2C(=O)N3[C@@H]2SC(C)(C)[C@@H]3C(=O)O)c2ccccc2)C(=O)C1=O [Piperacillin],-0.441 ± 0.82
3,CO[C@@]12[C@H](COC(N)=O)C3=C(C(=O)C(C)=C(N)C3=O)N1C[C@@H]1N[C@@H]12 [Mitomycin C],0.0384 ± 0.54

# Same assay, conditions: 0.13 µg/ml; genetic background: ΔmarA
row,SMILES,promoter activity interaction Z-score
1,N=C(NCCCCCCNC(=N)NC(=N)Nc1ccc(Cl)cc1)NC(=N)Nc1ccc(Cl)cc1 [Chlorhexidine],-0.214 ± 1.4
2,CCN1CCN(C(=O)N[C@@H](C(=O)N[C@@H]2C(=O)N3[C@@H]2SC(C)(C)[C@@H]3C(=O)O)c2ccccc2)C(=O)C1=O [Piperacillin],-0.635 ± 0.38
3,CO[C@@]12[C@H](COC(N)=O)C3=C(C(=O)C(C)=C(N)C3=O)N1C[C@@H]1N[C@@H]12 [Mitomycin C],0.367 ± 0.36

# Same assay, conditions: 0.13 µg/ml; genetic background: Δrob
row,SMILES,promoter activity interaction Z-score
1,N=C(NCCCCCCNC(=N)NC(=N)Nc1ccc(Cl)cc1)NC(=N)Nc1ccc(Cl)cc1 [Chlorhexidine],-0.155 ± 0.64
2,CCN1CCN(C(=O)N[C@@H](C(=O)N[C@@H]2C(=O)N3[C@@H]2SC(C)(C)[C@@H]3C(=O)O)c2ccccc2)C(=O)C1=O [Piperacillin],0.0967 ± 0.77
3,CO[C@@]12[C@H](COC(N)=O)C3=C(C(=O)C(C)=C(N)C3=O)N1C[C@@H]1N[C@@H]12 [Mitomycin C],0.81 ± 0.56

# Same assay, conditions: 0.13 µg/ml; genetic background: ΔsoxS
row,SMILES,promoter activity interaction Z-score
1,N=C(NCCCCCCNC(=N)NC(=N)Nc1ccc(Cl)cc1)NC(=N)Nc1ccc(Cl)cc1 [Chlorhexidine],0.18 ± 2
2,CCN1CCN(C(=O)N[C@@H](C(=O)N[C@@H]2C(=O)N3[C@@H]2SC(C)(C)[C@@H]3C(=O)O)c2ccccc2)C(=O)C1=O [Piperacillin],-0.574 ± 0.84
3,CO[C@@]12[C@H](COC(N)=O)C3=C(C(=O)C(C)=C(N)C3=O)N1C[C@@H]1N[C@@H]12 [Mitomycin C],0.264 ± 0.25

# Same assay, conditions: 0.25 µg/ml; genetic background: wild type
row,SMILES,promoter activity interaction Z-score
1,C/C(=C\C(=O)OCCCCCCCCC(=O)O)C[C@@H]1OC[C@H](C[C@@H]2O[C@H]2[C@@H](C)[C@H](C)O)[C@@H](O)[C@H]1O [Pseudomonic acid],-0.891 ± 0.62
2,N=C(NCCCCCCNC(=N)NC(=N)Nc1ccc(Cl)cc1)NC(=N)Nc1ccc(Cl)cc1 [Chlorhexidine],-0.564 ± 0.81
3,CO[C@@]12[C@H](COC(N)=O)C3=C(C(=O)C(C)=C(N)C3=O)N1C[C@@H]1N[C@@H]12 [Mitomycin C],0.00312 ± 0.045

# Same assay, conditions: 0.25 µg/ml; genetic background: ΔmarA
row,SMILES,promoter activity interaction Z-score
1,C/C(=C\C(=O)OCCCCCCCCC(=O)O)C[C@@H]1OC[C@H](C[C@@H]2O[C@H]2[C@@H](C)[C@H](C)O)[C@@H](O)[C@H]1O [Pseudomonic acid],-0.0344 ± 0.2
2,N=C(NCCCCCCNC(=N)NC(=N)Nc1ccc(Cl)cc1)NC(=N)Nc1ccc(Cl)cc1 [Chlorhexidine],-0.365 ± 0.86
3,CO[C@@]12[C@H](COC(N)=O)C3=C(C(=O)C(C)=C(N)C3=O)N1C[C@@H]1N[C@@H]12 [Mitomycin C],-0.556 ± 0.81

# Same assay, conditions: 0.25 µg/ml; genetic background: Δrob
row,SMILES,promoter activity interaction Z-score
1,C/C(=C\C(=O)OCCCCCCCCC(=O)O)C[C@@H]1OC[C@H](C[C@@H]2O[C@H]2[C@@H](C)[C@H](C)O)[C@@H](O)[C@H]1O [Pseudomonic acid],-0.281 ± 0.4
2,N=C(NCCCCCCNC(=N)NC(=N)Nc1ccc(Cl)cc1)NC(=N)Nc1ccc(Cl)cc1 [Chlorhexidine],0.568 ± 0.35
3,CO[C@@]12[C@H](COC(N)=O)C3=C(C(=O)C(C)=C(N)C3=O)N1C[C@@H]1N[C@@H]12 [Mitomycin C],0.121 ± 0.86

# Same assay, conditions: 0.25 µg/ml; genetic background: ΔsoxS
row,SMILES,promoter activity interaction Z-score
1,C/C(=C\C(=O)OCCCCCCCCC(=O)O)C[C@@H]1OC[C@H](C[C@@H]2O[C@H]2[C@@H](C)[C@H](C)O)[C@@H](O)[C@H]1O [Pseudomonic acid],-1.37 ± 0.18
2,N=C(NCCCCCCNC(=N)NC(=N)Nc1ccc(Cl)cc1)NC(=N)Nc1ccc(Cl)cc1 [Chlorhexidine],0.574 ± 0.065
3,CO[C@@]12[C@H](COC(N)=O)C3=C(C(=O)C(C)=C(N)C3=O)N1C[C@@H]1N[C@@H]12 [Mitomycin C],1.27 ± 0.93
